Of roughly 8,800 targets only a part is listed; those with a hit were picked by preference. About 0.5% of all pairs of compound and target were hits. A number with no mark means an inactive call.
Compound: NC1(c2ccc(-c3nc4ccn5c(=O)[nH]nc5c4cc3-c3ccccc3)cc2)CCC1
Assay: log2 fold change, soluble protein after heating vs DMSO (PISA); higher = thermal stabilisation; K562 lysate, 10 uM; active = over 0.2 and 3.5 SD of the protein, either way, in both replicates (recomputed)
Summary of the method: (§1)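 A 30 min treatment with 10 μM compound was applied to crude K562 extract at 1 mg/mL protein in PBS pH 7.4 with 1 mM MgCl2. Heating for 3 min spanned 48°C-58°C, after which aliquots were pooled, adjusted to 0.5% NP-40 at 4°C and spun at 21,000xg for 90 min. TMTpro 16plex LC-MS/MS of the supernatant, with channel sums equalised, gave values recorded as log-two fold change in thermal stability against solvent controls, from duplicates.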

Sequence of UniProt Q9H6D7 (Q9H6D7 whole entry, looked up): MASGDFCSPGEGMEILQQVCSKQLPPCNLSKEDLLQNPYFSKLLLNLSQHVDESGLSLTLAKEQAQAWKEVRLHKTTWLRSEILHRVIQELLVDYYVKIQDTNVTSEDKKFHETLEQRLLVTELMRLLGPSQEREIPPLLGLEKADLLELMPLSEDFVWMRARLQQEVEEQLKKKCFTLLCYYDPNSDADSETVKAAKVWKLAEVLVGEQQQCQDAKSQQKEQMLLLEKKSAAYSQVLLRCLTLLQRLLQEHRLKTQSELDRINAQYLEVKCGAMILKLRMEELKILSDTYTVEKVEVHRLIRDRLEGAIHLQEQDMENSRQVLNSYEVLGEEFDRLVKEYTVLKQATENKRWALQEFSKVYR
Sequence of UniProt Q01581 (Q01581 whole entry, looked up): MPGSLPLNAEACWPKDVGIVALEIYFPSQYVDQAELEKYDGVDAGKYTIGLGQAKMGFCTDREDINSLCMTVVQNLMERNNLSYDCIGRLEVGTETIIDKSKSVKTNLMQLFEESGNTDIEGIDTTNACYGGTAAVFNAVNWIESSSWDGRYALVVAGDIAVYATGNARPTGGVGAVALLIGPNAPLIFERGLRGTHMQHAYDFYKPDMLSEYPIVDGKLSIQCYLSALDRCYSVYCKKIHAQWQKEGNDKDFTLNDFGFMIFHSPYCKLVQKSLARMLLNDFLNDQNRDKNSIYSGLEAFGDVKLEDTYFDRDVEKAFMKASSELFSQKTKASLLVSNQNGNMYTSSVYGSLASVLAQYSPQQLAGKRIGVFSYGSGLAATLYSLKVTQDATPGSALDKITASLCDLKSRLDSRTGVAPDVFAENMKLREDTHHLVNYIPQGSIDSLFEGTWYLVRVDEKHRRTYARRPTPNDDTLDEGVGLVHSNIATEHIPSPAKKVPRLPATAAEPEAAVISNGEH
Sequence of UniProt Q14103 (Q14103 whole entry, looked up): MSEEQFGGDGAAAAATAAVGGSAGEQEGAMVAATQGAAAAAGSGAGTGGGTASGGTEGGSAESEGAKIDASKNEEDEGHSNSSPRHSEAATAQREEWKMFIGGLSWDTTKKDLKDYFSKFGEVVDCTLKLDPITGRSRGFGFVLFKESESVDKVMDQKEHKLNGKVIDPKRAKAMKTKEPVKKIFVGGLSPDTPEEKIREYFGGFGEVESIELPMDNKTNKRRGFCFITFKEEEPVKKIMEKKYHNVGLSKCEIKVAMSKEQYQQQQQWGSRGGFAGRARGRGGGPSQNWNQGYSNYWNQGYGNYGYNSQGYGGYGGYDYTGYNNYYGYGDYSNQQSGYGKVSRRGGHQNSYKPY
Sequence of UniProt Q99729 (Q99729 whole entry, looked up): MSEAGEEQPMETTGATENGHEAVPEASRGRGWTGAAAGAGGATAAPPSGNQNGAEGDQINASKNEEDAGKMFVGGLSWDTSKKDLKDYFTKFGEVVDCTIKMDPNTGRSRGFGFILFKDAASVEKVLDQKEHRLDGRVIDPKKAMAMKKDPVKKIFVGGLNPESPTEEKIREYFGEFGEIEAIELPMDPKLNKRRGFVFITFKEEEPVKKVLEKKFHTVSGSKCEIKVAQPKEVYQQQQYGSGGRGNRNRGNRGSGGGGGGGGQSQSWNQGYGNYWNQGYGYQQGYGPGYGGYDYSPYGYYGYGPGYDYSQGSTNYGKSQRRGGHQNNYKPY
Sequence of UniProt O75367 (O75367 whole entry, looked up): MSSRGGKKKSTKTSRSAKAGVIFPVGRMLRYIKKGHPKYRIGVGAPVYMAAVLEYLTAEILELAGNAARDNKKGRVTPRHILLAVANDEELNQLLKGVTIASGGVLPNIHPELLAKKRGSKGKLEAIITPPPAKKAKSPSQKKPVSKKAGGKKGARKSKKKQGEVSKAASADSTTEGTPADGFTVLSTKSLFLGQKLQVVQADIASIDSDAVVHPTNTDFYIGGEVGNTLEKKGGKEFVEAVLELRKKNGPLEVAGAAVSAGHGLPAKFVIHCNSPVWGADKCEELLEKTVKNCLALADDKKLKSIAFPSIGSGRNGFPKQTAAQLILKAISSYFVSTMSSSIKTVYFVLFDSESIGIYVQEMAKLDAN
Sequence of UniProt O00425 (O00425 whole entry, looked up): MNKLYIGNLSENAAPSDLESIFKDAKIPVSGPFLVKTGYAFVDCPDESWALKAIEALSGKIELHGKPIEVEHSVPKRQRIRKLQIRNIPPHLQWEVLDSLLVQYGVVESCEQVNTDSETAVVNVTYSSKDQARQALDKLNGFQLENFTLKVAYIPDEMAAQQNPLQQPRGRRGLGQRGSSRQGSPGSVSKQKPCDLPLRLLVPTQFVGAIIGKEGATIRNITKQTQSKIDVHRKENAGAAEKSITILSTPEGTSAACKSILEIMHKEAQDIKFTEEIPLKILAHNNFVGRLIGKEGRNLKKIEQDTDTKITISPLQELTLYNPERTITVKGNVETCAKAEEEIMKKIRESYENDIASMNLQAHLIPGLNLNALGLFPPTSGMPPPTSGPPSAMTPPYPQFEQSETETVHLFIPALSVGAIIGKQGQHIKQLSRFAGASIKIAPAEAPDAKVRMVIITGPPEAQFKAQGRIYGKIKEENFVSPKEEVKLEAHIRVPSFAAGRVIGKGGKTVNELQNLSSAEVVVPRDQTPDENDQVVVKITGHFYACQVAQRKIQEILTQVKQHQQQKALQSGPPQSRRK
Sequence of UniProt Q15046 (Q15046 whole entry, looked up): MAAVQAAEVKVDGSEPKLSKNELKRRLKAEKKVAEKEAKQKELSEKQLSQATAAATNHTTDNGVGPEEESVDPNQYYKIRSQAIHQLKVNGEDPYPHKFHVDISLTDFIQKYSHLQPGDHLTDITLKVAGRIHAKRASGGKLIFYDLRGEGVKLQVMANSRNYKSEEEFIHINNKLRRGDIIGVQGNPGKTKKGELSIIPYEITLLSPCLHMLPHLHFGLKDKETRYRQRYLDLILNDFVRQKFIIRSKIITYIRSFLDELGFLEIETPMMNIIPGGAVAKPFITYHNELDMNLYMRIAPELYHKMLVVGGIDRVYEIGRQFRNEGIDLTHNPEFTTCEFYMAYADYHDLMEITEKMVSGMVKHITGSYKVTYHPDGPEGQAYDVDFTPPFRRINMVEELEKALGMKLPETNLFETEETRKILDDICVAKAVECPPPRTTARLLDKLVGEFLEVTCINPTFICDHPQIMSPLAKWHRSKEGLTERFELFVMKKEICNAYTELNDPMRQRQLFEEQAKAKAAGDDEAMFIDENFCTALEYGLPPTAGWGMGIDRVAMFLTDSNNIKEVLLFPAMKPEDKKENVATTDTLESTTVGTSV
Sequence of UniProt Q8NC54 (Q8NC54 whole entry, looked up): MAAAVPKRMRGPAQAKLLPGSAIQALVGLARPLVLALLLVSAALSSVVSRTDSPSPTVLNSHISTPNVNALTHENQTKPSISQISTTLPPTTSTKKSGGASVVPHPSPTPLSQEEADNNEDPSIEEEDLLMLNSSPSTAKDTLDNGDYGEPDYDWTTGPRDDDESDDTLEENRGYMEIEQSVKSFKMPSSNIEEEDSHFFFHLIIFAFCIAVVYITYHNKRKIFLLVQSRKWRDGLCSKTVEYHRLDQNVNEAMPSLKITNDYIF
Sequence of UniProt P32780 (P32780 whole entry, looked up): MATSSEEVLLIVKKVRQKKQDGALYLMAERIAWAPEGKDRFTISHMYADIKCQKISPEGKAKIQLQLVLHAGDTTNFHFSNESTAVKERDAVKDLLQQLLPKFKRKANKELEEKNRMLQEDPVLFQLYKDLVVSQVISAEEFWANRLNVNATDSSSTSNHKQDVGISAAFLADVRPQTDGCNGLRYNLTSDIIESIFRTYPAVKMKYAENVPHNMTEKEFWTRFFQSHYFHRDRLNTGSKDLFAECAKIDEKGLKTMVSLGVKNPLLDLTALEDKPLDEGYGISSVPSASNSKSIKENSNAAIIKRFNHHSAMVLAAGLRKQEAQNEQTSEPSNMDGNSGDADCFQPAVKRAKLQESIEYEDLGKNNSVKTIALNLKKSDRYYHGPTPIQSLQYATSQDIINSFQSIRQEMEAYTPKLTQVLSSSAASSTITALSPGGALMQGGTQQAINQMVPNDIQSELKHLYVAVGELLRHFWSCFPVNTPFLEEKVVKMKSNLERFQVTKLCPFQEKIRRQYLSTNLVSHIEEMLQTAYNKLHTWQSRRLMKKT
Sequence of UniProt Q8IY47 (Q8IY47 whole entry, looked up): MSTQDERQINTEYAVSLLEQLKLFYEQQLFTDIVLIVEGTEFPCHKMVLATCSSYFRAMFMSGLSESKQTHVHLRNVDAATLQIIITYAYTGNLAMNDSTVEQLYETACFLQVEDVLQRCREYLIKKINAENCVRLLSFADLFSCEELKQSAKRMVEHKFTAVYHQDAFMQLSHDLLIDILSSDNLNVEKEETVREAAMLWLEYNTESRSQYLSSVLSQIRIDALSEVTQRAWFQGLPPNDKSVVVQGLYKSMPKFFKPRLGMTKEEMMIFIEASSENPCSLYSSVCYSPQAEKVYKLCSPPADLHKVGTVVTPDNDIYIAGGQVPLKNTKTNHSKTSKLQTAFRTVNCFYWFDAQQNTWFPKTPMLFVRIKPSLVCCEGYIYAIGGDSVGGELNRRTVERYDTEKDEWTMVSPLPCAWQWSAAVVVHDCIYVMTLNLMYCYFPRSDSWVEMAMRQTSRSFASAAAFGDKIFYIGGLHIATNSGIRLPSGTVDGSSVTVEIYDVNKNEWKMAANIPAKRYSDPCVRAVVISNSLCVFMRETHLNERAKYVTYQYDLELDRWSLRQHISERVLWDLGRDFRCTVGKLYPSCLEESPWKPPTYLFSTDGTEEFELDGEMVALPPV
Sequence of UniProt Q96AB3 (Q96AB3 whole entry, looked up): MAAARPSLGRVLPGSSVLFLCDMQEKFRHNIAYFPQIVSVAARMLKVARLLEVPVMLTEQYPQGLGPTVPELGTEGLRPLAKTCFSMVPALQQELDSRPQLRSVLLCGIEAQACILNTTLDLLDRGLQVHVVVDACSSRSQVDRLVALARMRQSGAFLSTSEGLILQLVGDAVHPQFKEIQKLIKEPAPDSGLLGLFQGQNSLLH

Row | Target | log2 fold change
1 | GLUD2 (UniProt P49448) | -0.004
2 | HAUS4 (UniProt Q9H6D7) | -0.012
3 | HNRNPD isoform 2 (UniProt Q14103) | -0.008
4 | HECTD3 (UniProt Q5T447) | 0.056
5 | GTF2H1 (UniProt P32780) | -0.036
6 | KARS1 (UniProt Q15046) | 0.02
7 | HMGCS1 (UniProt Q01581) | -0.018
8 | HNRNPAB isoform 3 (UniProt Q99729) | 0.012
9 | ISOC2 (UniProt Q96AB3) | -0.036
10 | IGF2BP3 (UniProt O00425) | -0.027
11 | KBTBD2 (UniProt Q8IY47) | -0.202
12 | H2AFY (UniProt O75367) | -0.034
13 | KCT2 (UniProt Q8NC54) | 0.005

Compound: NCC(=O)Nc1ccc(-n2nc(C(F)(F)F)cc2-c2ccc3c(ccc4ccccc43)c2)cc1
Assay: as above
Summary of the method: as §1

Row | Target | log2 fold change
14 | GTPBP2 (UniProt Q9BX10) | 0.029
15 | GMDS (UniProt O60547) | 0.027
16 | HSPA8 (UniProt E9PK54) | 0.068
17 | ILK (UniProt Q13418) | -0.047
18 | HNRNPUL2 (UniProt Q1KMD3) | 0.029
19 | KDM1A (UniProt O60341) | 0.01
20 | INF2 (UniProt Q27J81) | -0.023
21 | ITPKA (UniProt P23677) | 0.033
22 | INTS3 (UniProt Q68E01) | 0.049
23 | KBTBD4 isoform 2 (UniProt Q9NVX7) | 0.025
24 | HNRNPL (UniProt P14866) | 0.005
25 | HK1 isoform 2 (UniProt P19367) | 0.012
26 | HAUS8 (UniProt Q9BT25) | 0.083
27 | IMMT (UniProt Q16891) | -0.005
28 | HIST2H2AA3 (UniProt Q6FI13) | -0.056
29 | HAUS6 (UniProt Q7Z4H7) | -0.057
30 | ISY1 isoform 1 (UniProt Q9ULR0) | -0.163
31 | HLCS (UniProt P50747) | -0.048

Row | Target | log2 fold change
32 | HSD17B12 (UniProt Q53GQ0) | 0.025
33 | HAUS7 isoform 2 (UniProt Q99871) | -0.091
34 | GTF2A1 (UniProt P52655) | -0.029
35 | IL18R1 (UniProt Q13478) | -0.246
36 | IRAK4 (UniProt Q9NWZ3) | -0.031
37 | GLUD2 (UniProt P49448) | 0.297 (active)
38 | HAUS4 (UniProt Q9H6D7) | -0.022
39 | HNRNPD isoform 2 (UniProt Q14103) | 0.018
40 | HECTD3 (UniProt Q5T447) | -0.015
41 | GTF2H1 (UniProt P32780) | -0.019
42 | KARS1 (UniProt Q15046) | 0.021
43 | HMGCS1 (UniProt Q01581) | 0.018
44 | HNRNPAB isoform 3 (UniProt Q99729) | 0.067
45 | ISOC2 (UniProt Q96AB3) | -0.064
46 | IGF2BP3 (UniProt O00425) | -0.012
47 | KBTBD2 (UniProt Q8IY47) | 0.047
48 | H2AFY (UniProt O75367) | 0.008
49 | KCT2 (UniProt Q8NC54) | 0.015

Reference: the supplement of paper PMC10849652
